Inconclusive results are not listed. Active and inactive are the calls of the source. Unless noted, calls follow the shape of the dose curve; as a rule, active = well fitted curve in the direction sought with a large enough effect in the repeat runs; inconclusive = weak or mixed curves; inactive = no such curve, though single readings can be large; an effect the other way counts as inactive or inconclusive.
Key:
[1] = qHTS assay for small molecule agonists of the p53 signaling pathway (AID 651631; calls by dose curve; also: nearly all actives have a fitted effect of over 15% in size)
Outline: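 HCT-116 p53RE-bla reporter line, 16 h compound treatment at 37 °C, then fluorescence after 2 h with B/G FRET substrate.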

[2] = qHTS assay for small molecules that induce genotoxicity in human embryonic kidney cells expressing luciferase-tagged ATAD5 (AID 651632); also: nearly all actives have a fitted effect of over 15% in size
Outline: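 ATAD5-luc HEK293T, 2,000 cells/well; cpd or DMSO pin-transferred; 16 hr, 37C/5% CO2; Amplite 30 min RT; luminescence.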

[3] = qHTS assay for small molecule agonists of the p53 signaling pathway - cell viability (AID 651633; calls by dose curve;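 also: p53RE-bla HCT reporter cells with a stable beta-lactamase p53 reporter; series mostly up to about 83 µM; nearly all actives have a fitted effect of over 30% in size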)
Outline: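 p53RE-bla cells, seeded at 4,000 per well and rested 5 h at 37 C/5% CO2, received compounds in DMSO for 16 h at 37 C. CellTiter-Glo was then added, and luminescence was read after 30 min at room temperature to gauge cytotoxicity.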

[4] = qHTS assay for small molecules that induce genotoxicity in human embryonic kidney cells expressing luciferase-tagged ATAD5 - cell viability (AID 651634; calls by dose curve; also: nearly all actives have a fitted effect of over 25% in size)
Outline: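 Fluorescence from CellTiter-Fluor, reporting protease activity within live cells, served as the viability read-out. HEK293T cells carrying luciferase-tagged ATAD5 had been treated with compound for 15.5 hr at 37C.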

[5] = qHTS assay for small molecule disruptors of the mitochondrial membrane potential - cell viability (AID 720634; calls by dose curve;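 also: human HepG2 liver cancer cells; series mostly up to about 83 µM; nearly all actives have a fitted effect of over 20% in size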)
Outline: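 Cells: HepG2, 2,000/well, attached overnight. Compound 1 hr, 37 C/5% CO2. +m-MPI dye, +CellTiter-Glo 30 min RT. Readout: luminescence (ATP).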

[6] = qHTS assay for small molecule disruptors of the mitochondrial membrane potential (AID 720635)
Outline: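 HepG2 cells (2,000/well) attached overnight at 37C, then took compound for 1 hr at 37C, 5% CO2. Mito-MPS dye was added for 30 min; fluorescence was read at 490/535 nm (monomers) and 540/590 nm (aggregates).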

[7] = qHTS assay to test for compound auto fluorescence at 590 nm (red) in HepG2 cells (AID 720674)
Outline: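 Intrinsic compound fluorescence in the red window (Ex/Em 540/590 nm) is measured in attached HepG2 cells exposed for 1 hr, DMSO vehicle as baseline, benchmarked to Rose Bengal sodium.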

[8] = qHTS assay to test for compound auto fluorescence at 535 nm (green) in HepG2 cells (AID 720675)
[9] = qHTS assay to test for compound auto fluorescence at 460 nm (blue) in HEK293 cells (AID 720678)
Outline: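 After cell attachment (4-5 hr, 37C), compounds were pinned onto HEK293 monolayers in 10% dialyzed FBS medium. The blue channel (405/460 nm) was read following overnight culture. Equivalency was calculated against triamterene.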

[10] = qHTS assay to test for compound auto fluorescence at 590 nm (red) in HEK293 cells (AID 720679)
Outline: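 Plates of HEK293 cells (10% dialyzed FBS) are treated with 23 nL compound or DMSO vehicle after a 4-5 hr attachment period, incubated overnight at 37C, and read for red fluorescence at 540/590nm.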

Measured: Potency

O=C(O)CSCC(=O)NC1CCSC1=O (stereo not given)
inactive: all assays above

CCCCCCCCCCCCCCCCCC#N
not listed: [8]
inactive: all other assays above

CC(=O)C(C)O (stereo not given)
inactive: all assays above

CCCCCc1cccc(=O)o1
not listed: [8]
inactive: all other assays above

C[Si]1(C)O[Si](C)(C)O[Si](C)(C)O[Si](C)(C)O[Si](C)(C)O1
not listed: [8]
inactive: all other assays above

O=C(O)c1cc2ccccc2nc1C(=O)O
not listed: [6]
inactive: all other assays above

O=C(O)[C@H](O)c1ccccc1
not listed: [7]
inactive: all other assays above

From PubChem BioAssay (Tox21)
